The record followed here is PubChem BioAssay AID504401 (The Scripps Research Institute Molecular Screening Center, 2011).

The experiment has as its system Phorbol Ester. As to the kind of experiment: CYP450 and receptor off-target profile – biochemical, Ricerca HitProfilingScreen, selectivity assay for GPR7 antagonist project, late-stage follow-up (AID 504401). The note with it: Ricerca radioligand binding and CYP450 panel, at 10 µM, hits give high values.

A number with no mark means an inactive call. The rule behind the calls is not given here.

The term inhibition denotes the relative decrease from the control value, in per cent. Turning to `COc1ccc(Oc2c(Cl)cnn(-c3cc(C)cc(C)c3)c2=O)cc1`, the inhibition was -15%.
